Z-score and composite z-score data for nine compounds are collected here from PubChem BioAssay.

Each structure is given as a SMILES string. Activity calls are given as the source filed them.

A short description of assay [1]: optical density shifts of acrAB sulA E. coli – strain DRC41, OD650, 48 h, E. coli filamentation inducer project, primary screen (AID 1152).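 Note: E. coli MC1000 strain DRC41 lacking acrAB efflux pump and sulA.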 Conditions: higher = more signal, called active from +8 up or from −8 down.
Assay [2] in a line: probe aLefty1 binding on compound microarray – biochemical, small-molecule microarray, 635/667 nm fluorescence, primary screen (AID 1153).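 Note: score merges spot fluorescence with signal-to-noise ratio from the scanned slide images.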 As to conditions: higher = more signal.
Assay [3] can be described thus: plasmodial surface anion channel blockers, osmotic lysis – cell-based, P. falciparum Indochina, OD700, 1 h, primary screen (AID 1154). Conditions: P. falciparum Indochina infected RBC osmotic lysis, higher = more signal, called active from +8 up or from −8 down.
Assay [4] in a line: plasmodial surface anion channel blockers, osmotic lysis – cell-based, P. falciparum Indochina, OD700, 2 h, primary screen (AID 1155).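 Note: lysis reports solute entry through the parasite surface anion channel PSAC.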 Conditions: P. falciparum Indochina infected erythrocytes, higher = more signal, called active from +8 up or from −8 down.
Assay [5] is described as follows: changes in parasitized red cell lysis, either direction – P. falciparum Indochina, OD700, 3 h, PSAC antagonist project, primary screen (AID 1156). Conditions: P. falciparum-infected erythrocytes, osmotic lysis, higher = more signal, called active from +8 up or from −8 down.
Assay [6] in a line: plasmodial surface anion channel blockers, osmotic lysis – cell-based, P. falciparum Indochina, OD700, 18 h, primary screen (AID 1157). As to conditions: P. falciparum Indochina infected erythrocytes, osmotic lysis OD700, 18 h; higher = more signal, called active from +8 up or from −8 down.
Assay [7] can be described thus: S6 kinase pathway phospho-S6 level changes – cell-based, A549, cytoblot, luminescence, serum-stimulated, primary screen (AID 1158).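 Note: serum-stimulated A549 lung adenocarcinoma cells; signal is phosphorylated S6 detected by cytoblot immunostaining with HRP secondary.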 As to conditions: 5 h, higher = more signal.
Assay [8] deals with NADPH oxidase 2 (Homo sapiens) (UniProt P04839). The assay is described as follows: compounds shifting NOX2 Amplex Red fluorescence – cell-based, HEK293-NOX2, PMA-stimulated, NOX inhibitor project, primary screen (AID 1159). Note: test concentration not given here. Conditions: 45 min, higher = more signal, called active from +8 up or from −8 down.
Sequence of NADPH oxidase 2 (Homo sapiens) (P04839 whole entry, looked up): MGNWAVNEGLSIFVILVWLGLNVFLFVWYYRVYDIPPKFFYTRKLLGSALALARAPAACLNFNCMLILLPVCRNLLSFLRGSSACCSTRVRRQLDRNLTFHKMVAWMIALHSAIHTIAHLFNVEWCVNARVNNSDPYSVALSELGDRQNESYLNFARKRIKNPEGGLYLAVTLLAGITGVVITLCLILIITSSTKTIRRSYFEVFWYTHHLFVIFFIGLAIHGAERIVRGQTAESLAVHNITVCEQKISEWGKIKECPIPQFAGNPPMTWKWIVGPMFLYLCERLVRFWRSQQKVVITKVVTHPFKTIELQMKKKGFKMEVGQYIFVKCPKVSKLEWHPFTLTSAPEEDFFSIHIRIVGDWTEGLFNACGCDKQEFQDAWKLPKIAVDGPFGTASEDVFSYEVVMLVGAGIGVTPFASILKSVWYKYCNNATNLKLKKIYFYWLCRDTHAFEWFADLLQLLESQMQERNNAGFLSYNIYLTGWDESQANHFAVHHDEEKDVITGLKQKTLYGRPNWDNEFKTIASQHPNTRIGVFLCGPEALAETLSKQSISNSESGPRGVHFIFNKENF
The target in assay [9] is NADPH oxidase 4 (Homo sapiens) (UniProt Q9NPH5). The assay is described as follows: compounds shifting NOX4 Amplex Red fluorescence – cell-based, HEK293-NOX4, tetracycline-induced, NOX inhibitor project, primary screen (AID 1160). As to conditions: HEK293-NOX4, Amplex Red H2O2 fluorescence, 45 min; higher = more signal, called active from +8 up or from −8 down.
Sequence of NADPH oxidase 4 (Homo sapiens) (Q9NPH5 whole entry, looked up): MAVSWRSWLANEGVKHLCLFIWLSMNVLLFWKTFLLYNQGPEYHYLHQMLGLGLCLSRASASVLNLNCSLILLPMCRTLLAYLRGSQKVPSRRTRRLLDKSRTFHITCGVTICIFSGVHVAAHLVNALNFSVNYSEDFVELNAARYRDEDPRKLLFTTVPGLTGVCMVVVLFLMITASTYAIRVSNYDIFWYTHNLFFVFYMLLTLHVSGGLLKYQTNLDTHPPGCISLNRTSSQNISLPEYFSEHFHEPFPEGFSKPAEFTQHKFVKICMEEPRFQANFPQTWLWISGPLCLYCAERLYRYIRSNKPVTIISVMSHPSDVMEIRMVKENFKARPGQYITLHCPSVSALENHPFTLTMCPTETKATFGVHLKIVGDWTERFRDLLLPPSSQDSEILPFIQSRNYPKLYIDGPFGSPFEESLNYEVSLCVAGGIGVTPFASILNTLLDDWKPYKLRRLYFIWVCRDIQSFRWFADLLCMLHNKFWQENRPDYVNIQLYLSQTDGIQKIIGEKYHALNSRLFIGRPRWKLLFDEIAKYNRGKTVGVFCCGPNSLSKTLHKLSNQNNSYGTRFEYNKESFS
For assay [10], the target named is NADPH oxidase 5 (Homo sapiens) (UniProt Q96PH1). The assay is described as follows: compounds shifting NOX5 Amplex Red fluorescence – cell-based, HEK293-NOX5, NOX inhibitor project, primary screen (AID 1161). Conditions: HEK293-NOX5, ionomycin, 45 min, higher = more signal.
Sequence of NADPH oxidase 5 (Homo sapiens) (Q96PH1 whole entry, looked up): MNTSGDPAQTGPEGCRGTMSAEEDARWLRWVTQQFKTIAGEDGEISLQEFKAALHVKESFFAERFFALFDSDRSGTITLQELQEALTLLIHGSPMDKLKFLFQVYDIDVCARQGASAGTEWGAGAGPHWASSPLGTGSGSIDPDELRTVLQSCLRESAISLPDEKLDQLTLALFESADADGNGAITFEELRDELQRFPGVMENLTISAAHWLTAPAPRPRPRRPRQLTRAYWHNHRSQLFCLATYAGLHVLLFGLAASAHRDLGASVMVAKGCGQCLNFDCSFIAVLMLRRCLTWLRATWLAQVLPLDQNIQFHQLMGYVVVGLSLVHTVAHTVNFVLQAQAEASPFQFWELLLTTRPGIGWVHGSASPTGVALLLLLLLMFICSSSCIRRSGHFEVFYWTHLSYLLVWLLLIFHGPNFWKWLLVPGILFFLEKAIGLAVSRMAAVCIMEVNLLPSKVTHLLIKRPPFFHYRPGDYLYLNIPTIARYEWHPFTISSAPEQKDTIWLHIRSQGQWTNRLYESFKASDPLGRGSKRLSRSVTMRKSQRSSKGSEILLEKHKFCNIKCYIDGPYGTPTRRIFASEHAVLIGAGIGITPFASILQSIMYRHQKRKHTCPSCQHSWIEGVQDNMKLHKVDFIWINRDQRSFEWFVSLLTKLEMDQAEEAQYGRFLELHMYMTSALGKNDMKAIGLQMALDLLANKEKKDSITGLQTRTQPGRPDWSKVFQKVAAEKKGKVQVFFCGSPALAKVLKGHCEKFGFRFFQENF
Assay [11] is described as follows: compound effects on lung adenocarcinoma cell viability – A549, calcein-AM fluorescence, 48 h, basal, profiling panel (AID 1162). Note: test concentration not given here. As to conditions: higher = more signal.
Assay [12] can be described thus: compound effects on differentiated 3T3-L1 adipocyte viability – cell-based, 3T3-L1 adipocytes, calcein-AM fluorescence, 48 h, basal, profiling panel (AID 1163). Note: test concentration not given here. Conditions: 3T3-L1 adipocytes viability, higher = more signal.
Assay [13] can be described thus: compound effects on hepatocellular carcinoma cell viability – HepG2, calcein-AM fluorescence, 48 h, basal, profiling panel (AID 1164). Note: test concentration not given here. Conditions: higher = more signal.
Assay [14] in a line: compound effects on multiple myeloma cell viability – MM1S, calcein-AM fluorescence, 48 h, basal, profiling panel (AID 1165). Note: test concentration not given here. As to conditions: higher = more signal.
Assay [15] can be described thus: calcein-AM signal in unstimulated myeloma cells – cell-based, calcein-AM fluorescence, 48 h, PK04 Diversity Set, profiling panel (AID 1166).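 Note: cells grown under basal conditions without added stimulus; test concentration not given here.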 As to conditions: RPMI8226 myeloma viability, higher = more signal.
Assay [16] is described as follows: JC-1 mitochondrial signal, unstimulated HepG2 cells – cell-based, JC-1 fluorescence, 24 h, 100 nL compound, profiling panel (AID 1167). Note: test concentration not given here. As to conditions: HepG2 mitochondrial potential, higher = more signal.
Assay [17] can be described thus: JC-1 mitochondrial signal, unstimulated adipocytes – cell-based, JC-1 fluorescence, 3T3-L1 adipocytes, 24 h, 100 nL compound, profiling panel (AID 1168). Note: test concentration not given here. As to conditions: JC-1 mitochondrial fluorescence, higher = more signal, called active from +8 up or from −8 down.
Assay [18] is described as follows: JC-1 mitochondrial signal, unstimulated myeloma cells – cell-based, JC-1 fluorescence, RPMI8226, 24 h, 100 nL compound, profiling panel (AID 1169). Note: test concentration not given here. Conditions: JC-1 mitochondrial potential fluorescence, higher = more signal.
Assay [19] is described as follows: JC-1 mitochondrial signal, unstimulated MM1S myeloma – cell-based, JC-1 fluorescence, 24 h, 100 nL compound, profiling panel (AID 1170). Note: test concentration not given here. As to conditions: MM1S mitochondrial potential, higher = more signal.
The nature of assay [20]: resazurin metabolic signal in A549 cells – cell-based, resazurin fluorescence, 24 h, PK04 Diversity Set, profiling panel (AID 1171). Note: test concentration not given here. Conditions: A549 viability, higher = more signal, called active from +8 up or from −8 down.

Turning to `C=CC[C@@]1(C(=O)O)N=C(c2ccc(OCCCO)cc2)O[C@@H]1c1ccccc1`, the z-score in assay [1] is 0.938 (inactive); in [3] it was 11.5 (active); in assay [4] it was 0.526 (inactive); in assay [5], 0.208 (inactive); in assay [6], 0.568 (inactive); in [7], 0.0003. For the same compound, the z-score was 0.0822 (inactive) in [8]; 1.25 (inactive) in assay [9]; 0.448 in assay [10]; 0.819 in assay [11]; -0.563 in [12]; 1.59 in assay [13]. In addition, the z-score in assay [14] is 0.576; in assay [15], -0.252; in assay [16], 0.89; in [17], 0.995 (inactive); in [18], -0.462; in [19] it was -0.341. Besides, the z-score in [20] is 0.353 (inactive). Also, in [2], the composite z-score was -0.146.
In the case of `COC(=O)C1(Cc2ccccc2)C=C2C(=C(C(C)C)C(=O)C2C)CN1` (stereo not given), the z-score in [1] is -1.72 (inactive); in [3], 2.03 (inactive); in [4], 0.326 (inactive); in assay [5], 1.42 (inactive); in assay [6], 0.592 (inactive); in [7], 0.128. Also, the z-score is -0.862 (inactive) in assay [8]; -5.34 (inactive) in [9]; -4.04 in assay [10]; -0.859 in assay [11]; 0.575 in [12]; -1.75 in assay [13]. Moreover, the z-score in assay [14] was -1.89; in [15] it was -1.53; in assay [16], -1; in [17] it was -1.76 (inactive); in assay [18], 0.838; in assay [19], 0.0816. Also, the z-score in assay [20] was -1.33 (inactive). The compound further returned a composite z-score in [2] of 0.276.
On to `O=C1NC(=O)C2C1C=CC(C(O)c1cc(C(F)(F)F)cc(C(F)(F)F)c1)N2Nc1ccc(Cl)cc1Cl` (stereo not given), for which the z-score in [1] is -2.29 (inactive); in assay [3], 0.321 (inactive); in [4], 0.168 (inactive); in assay [5] it was -1.6 (inactive); in assay [6], 0.998 (inactive); in assay [7] it was -1.41. In addition, the z-score in assay [8] was 0.128 (inactive); in assay [9], -5.87 (inactive); in assay [10], -2.22; in assay [11], -3.02; in assay [12] it was 0.0578; in [13], -2.76. The z-score was -3.69 in [14]; -3.56 in assay [15]; -2.94 in assay [16]; -1.19 (inactive) in [17]; -0.387 in assay [18]; 0.4 in assay [19]. Moreover, the z-score in assay [20] was -1.24 (inactive). In [2], the composite z-score came to 0.546.
As for `O=C1OCCC=C[C@H]2OC34C=CCN(c5ccc(Cl)cc5)C(=O)[C@H]3N(CCCCCO)C(=O)[C@@H]4C12` (stereo not given in full), the z-score was 1.81 (inactive) in assay [1]; 2.21 (inactive) in [3]; 0.355 (inactive) in assay [4]; 1.63 (inactive) in [5]; 0.795 (inactive) in [6]; 0.0411 in assay [7]. The z-score in assay [8] was 1.69 (inactive); in [9], 0.747 (inactive); in assay [10], 2.35; in assay [11], 0.657; in assay [12], 0.0279; in [13] it was 1.11. The z-score in [14] is 1.54; in [15] it was -0.579; in assay [16], 0.989; in assay [17] it was 1.14 (inactive); in [18], 0.211; in [19], 0.0628. In addition, the z-score in [20] was 1.03 (inactive). For the same compound, the composite z-score in [2] was determined as 0.211.
With `COc1ccc(NN2C(C(O)c3ccccn3)C=CC3C(=O)N(C4CCCCC4)C(=O)C32)cc1` (stereo not given), the z-score in assay [1] was 0.29 (inactive); in [3], 3.45 (inactive); in [4], 0.539 (inactive); in assay [5], 0.34 (inactive); in assay [6], 0.536 (inactive); in assay [7], -0.552. Also, the z-score in [8] was -0.973 (inactive); in assay [9] it was -3.8 (inactive); in [10], -2.33; in [11], -0.834; in [12], 0.23; in assay [13] it was 1.44. Further, the z-score in [14] is -1.3; in assay [15], -3.2; in assay [16], -0.645; in [17] it was -0.089 (inactive); in [18], 0.201; in [19] it was -1.51. In addition, in [20], the z-score was 0.342 (inactive). Further, in assay [2], the composite z-score turned out to be 0.267.
With `CC[C@@H]1[C@H]2C3C(=O)N(CC)C(=O)C3CC(=O)[C@H]2[C@H](c2ccc(C)cc2)N1S(=O)(=O)c1ccc(C)cc1` (stereo not given in full), the z-score in [1] was -0.272 (inactive); in [3], 2.27 (inactive); in assay [4], 1.99 (inactive); in assay [5], 0.925 (inactive); in assay [6] it was 1.3 (inactive); in assay [7], -0.12. Further, the z-score in assay [8] is 0.5 (inactive); in assay [9], 0.458 (inactive); in assay [10], 0.0674; in [11] it was -0.138; in assay [12], -0.303; in [13], -0.581. The z-score in assay [14] is 0.453; in [15], -0.144; in assay [16], 0.248; in assay [17], 0.438 (inactive); in [18] it was 0.485; in [19], -1.02. For the same compound, the z-score in [20] was -0.0875 (inactive). Also, the composite z-score in assay [2] came out at 0.0026.
Consider `COc1ccc([Si](C)(C)[C@H]2[C@H](CCn3cc([C@H](O)c4ccccc4)nn3)O[C@@]3(C(=O)N(Cc4ccc(N5CCC5=O)cc4)c4ccccc43)[C@@H]2C)cc1`, for which the z-score in assay [1] is 0.503 (inactive); in assay [3], 30.5 (active); in assay [4], 27.1 (active); in [5] it was 1.25 (inactive); in assay [6], 2.07 (inactive); in assay [7], 0.436. In addition, the z-score in assay [8] was 0.923 (inactive); in assay [9], 1.6 (inactive); in assay [10], 2.22; in assay [11], 0.399; in assay [12] it was 1.19; in assay [13] it was -0.541. In addition, the z-score in assay [14] was -0.695; in assay [15], -0.412; in assay [16] it was 0.411; in assay [17], -0.391 (inactive); in assay [18] it was -0.445; in assay [19] it was -0.202. Further, the z-score in assay [20] was -0.869 (inactive). For the same compound, in assay [2], the composite z-score was 0.0341.
On to `CN1C(=O)C2C(C1=O)C1C=C(c3ccc(CO)cc3)C2C(c2cccs2)N1Cc1cccc(OC(F)(F)F)c1` (stereo not given), for which the z-score in assay [1] is -0.652 (inactive); in assay [3], 17.4 (active); in assay [4] it was 3.33 (inactive); in [5], 1.81 (inactive); in assay [6] it was 1.43 (inactive); in assay [7], 0.624. The z-score was -2.71 (inactive) in assay [8]; -1.35 (inactive) in assay [9]; -2.6 in [10]; 0.567 in assay [11]; 1.25 in assay [12]; -0.617 in assay [13]. The z-score is -0.314 in assay [14]; -2.96 in [15]; -1.71 in assay [16]; -1.12 (inactive) in assay [17]; -0.722 in assay [18]; -0.556 in assay [19]. Moreover, the z-score in assay [20] was -0.665 (inactive). In assay [2], the composite z-score amounted to 0.0999.
On to `C=C(C(=O)CC[C@H](OC(=O)c1cccnc1)c1cccc(OCCO)c1)C(C)C`, for which the z-score in assay [1] was 0.184 (inactive); in assay [3], 14.4 (active); in [4] it was 2.83 (inactive); in assay [5], 1.76 (inactive); in assay [6], 1.04 (inactive); in [7], -0.0915. The z-score is 0.657 (inactive) in [8]; -0.0784 (inactive) in [9]; -2.05 in assay [10]; 0.647 in assay [11]; 0.47 in assay [12]; -0.419 in [13]. The z-score is -2.44 in assay [14]; -1.46 in [15]; -1.03 in assay [16]; 0.584 (inactive) in [17]; -0.0636 in [18]; -0.326 in assay [19]. In addition, the z-score in [20] was 0.371 (inactive). In assay [2], this compound yielded a composite z-score of 0.0327.
